HCV inh = blocks hepatitis C virus. Huh7.5.1 HCVcc-Cre infection, luciferase reporter, 44 h. Potency, µM (titrated, usually from 41.8 µM), inactives show at the top dose activity change, negative = inhibition, hits mostly inhibitors. 3.4% of 340,000 active. AID 651820; also: potency is read from the fitted curve at half-maximal effect; % is scaled to controls: 0 for no effect and ±100 for the full control effect
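Antiviral activity was scored by luciferase reporter output from cells infected with HCVcc-Cre (~0.5 moi) in presence of compound, 44 h infection period, cells seeded 1,000/well 4 h prior.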
Shiga inhibitor = inhibitors of Shiga toxin in Vero cells; Vero cells, Shiga toxin protein synthesis inhibition reporter; inhibition, % at 38.7 µM; 9.2% of 290,000 active; in the data active = inhibition mostly above about 28%, no sharp cut-off; inactive = mostly below about 43%; also: 0% is about no effect
Pf growth 96h = P. falciparum growth inhibition at 96 hour, primary screen for plastid delayed-death inhibitors | P. falciparum luciferase reporter growth, 96 h | Potency, µM (series often up to 28.7 µM), without a hit: top-dose activity change, negative = inhibition, most hits filed as inhibitors | 6.9% of 320,000 active; also: potency is read from the fitted curve at half-maximal effect; % is scaled to controls: 0 for no effect and ±100 for the full control effect
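Erythrocytes infected with luciferase-expressing P. falciparum were dispensed at 2% hematocrit and 0.05% parasitemia (final), then incubated with compounds 96 hours at 37 C in 5% CO2. Luminescence after detection reagent addition reported growth.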
HCMV inh = inhibitors of human cytomegalovirus | HFF cells, HCMV-luciferase reporter, 72 h; stronger effect = lower value | activity change, negative = inhibition, % at 57.5 µM | 4.5% of 410,000 active; in the data active = activity change below about -60%; inconclusive = no clear call, values can overlap the other calls; inactive = above about -39%; also: % is scaled to controls: 0 for no effect and ±100 for the full control effect
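Screen run at 2 compound doses on HFFs infected with reporter HCMV, MOI 1 PFU/cell. Luciferase activity from cell lysates at 72 h post infection gave inhibition relative to buffer-only and Salinomycin wells.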
Cycloheximide cs = counter-screen for Shiga toxin inhibitors: cycloheximide protein synthesis inhibition | 12% of 300,000 active | cell reporter, cycloheximide protein synthesis inhibition counterscreen | max response, % | AID 2314; in the data active = max response mostly above about 13%, no sharp cut-off; inactive = mostly below about 14%; also: read at 38.3 µM for the half of the compounds with a filed dose; 0% is about no effect
Pf growth 48h = P. falciparum growth inhibition at 48 hours (one generation); P. falciparum luciferase growth in erythrocytes, 48 h; Potency, µM (doses to about 28.7 µM), inactives show at the highest dose activity change, negative = inhibition, usual class: inhibitors; 5.9% of 310,000 active; also: potency is read from the fitted curve at half-maximal effect; % is scaled to controls: 0 for no effect and ±100 for the full control effect
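Firefly luciferase activity from engineered P. falciparum reports growth; inhibitors lower the luminescent signal. Cultures contained 2% hematocrit erythrocytes at 0.1% final parasitemia.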
An asterisk follows results filed as active; i = inactive; u = inconclusive; x = not tested or not shown; [ ] = dose if it differs, or a comment. Rows were chosen to be rich in hits. Some 21% of all compounds tested hit in one or more screens of this group. Unless noted, calls follow the shape of the dose curve; as a rule, active = well fitted inhibition curve with a large enough effect; inconclusive = small, poorly fitted or top-dose-only effect, or another doubt; inactive = no such curve, though single readings can be large or run the other way.

SMILES | HCV inh | Shiga inhibitor | Pf growth 96h | HCMV inh | Cycloheximide cs | Pf growth 48h
CC1C(=O)N(Cc2cn(Cc3ccco3)nn2)CCS(=O)(=O)N1Cc1ccc(-c2ccc(Cl)c(Cl)c2)cc1 (configuration not stated) | x | x | x | -20 | x | x
CCOC(=O)c1c(/N=C/c2cc([N+](=O)[O-])ccc2O)sc(C)c1C | 11% | -9 | 9.3µM* | -12 | 8 | u
CC(=O)c1ccc(N(C(=O)Cn2nnc3ccccc32)C(C(=O)NCc2ccccc2)c2ccccn2)cc1 (configuration not stated) | 5% | 76* | 7% | 7 | 47* | -1%
CSc1nnc(-c2cc3ccccc3cc2O)n1C | 5% | 2 | x | 9 | 0 | 2.1µM*
Cn1nccc1C(=O)NC1CCCc2c1cnn2-c1ccc(C(C)(C)C)cc1 (configuration not stated) | u | 10 | -14% | -61* | 11 | -21%
CCCC(=O)c1cc(F)c(N2CCOCC2)cc1C | 1% | 16 | 1.3µM* | -33 | 13 | 18%
C=CCN(CC=C)Cc1c(C)[nH]c2ccc(C(=O)OCC)cc2c1=O | 9% | -11 | -15% | 27 | 1 | u
CCCCn1c(C2CC(=O)N(c3ccc(OCC)cc3)C2)nc2ccccc21 (configuration not stated) | x | x | x | -10 | x | x
COc1ccccc1CN1CC(C(=O)NCc2c(F)ccc(C)c2F)CCC1=O (configuration not stated) | -18% | 82* | u | 125 | 47* | -2%
CCOc1ccc(N(CC(=O)Nc2ccc(C)cc2)S(C)(=O)=O)cc1 | 2% | 66* | u | 66 | 37* | 92%
Cc1ccc(C2(C)NC(=O)N(CC(=O)N3CCN(S(=O)(=O)c4ccccc4[N+](=O)[O-])CC3)C2=O)cc1 (configuration not stated) | 10% | x | x | 35 | x | x
CCC(=O)c1ccc(OCC(O)CNC(C)c2ccccc2)cc1 (configuration not stated) | u | -2 | -23% | u | -1 | -16%
Cc1ccc(S(=O)(=O)NCC(=O)OCc2nnc(-c3ccccc3)o2)cc1C | -2% | 13 | x | 26 | 20* | 20%
COCCn1c(CN2CCc3ccccc3C2)nc2c1c(=O)n(C)c(=O)n2C | u | 25 | i | -39 | 0 | -14%
Cc1ccccc1C(=O)Nc1ccccc1OCc1cc(=O)n2ccccc2n1 | x | x | x | -11 | x | x
CCc1ccc(C(=O)Cc2cc3cccc(OC)c3oc2=O)cc1 | -9% | 64* | 68% | 48 | 28* | 24%
O=C(CNC(=O)c1ccc(F)cc1)N/N=C/c1cc(Br)ccc1OCc1ccccc1 | u | 10 | u | 10 | 1 | 2%
CC1CCCN(C(=O)COC(=O)Cc2c(F)cccc2Cl)C1 (configuration not stated) | -2% | 67* | 48% | -25 | 44* | 54%
O=C(CN(c1ccccc1)S(=O)(=O)c1ccccc1[N+](=O)[O-])N1CCCC1 | 12% | -11 | 49% | -34 | -8 | u
CCN1CCN(C(c2cccc(OC)c2OC)c2nnnn2Cc2ccco2)CC1 (configuration not stated) | -9% | -7 | 16% | -83* | -2 | 21%
Cc1ccc(C)c(NC(=O)Cn2cc(C(=O)c3ccco3)c3ccccc32)c1 | x | x | x | -34 | x | x
Cn1c(SCC(=O)c2ccc(F)cc2)nnc1-c1cnccn1 | 6% | 44 | u | -14 | 32 | 24%
CCC1CCC(C(=O)NC(CCSC)C(=O)NCCN(CC(C)C)CC(C)C)CC1 (configuration not stated) | 15% | 10 | 15µM* | -34 | 3 | -26%
CCn1cc(C(=O)NCCCN2CCCC(C)C2)c(=O)c2cc(S(=O)(=O)N(C)C3CCCCC3)ccc21 (configuration not stated) | u | -9 | 12µM* | u | -5 | u
COC(=O)CSc1ncnc2c1sc1nc3c(cc12)COC(C)(C)C3 | 8% | -3 | u | -17 | 6 | 81%
Cc1cc(C)n(S(=O)(=O)c2ccccc2[N+](=O)[O-])n1 | 4% | -20 | 3% | -60* | 1 | u
O=C(COc1ccc(Cl)cc1Cl)Nc1ccccc1F | -9% | x | x | 91 | x | x
O=C(CC(Nc1ccc(Cl)cc1Cl)C(=O)O)c1ccccc1 (configuration not stated) | 11% | 155* | 308% | -27 | 65* | 242%
CCOc1ccc(Nc2cc(C)nc3nncn23)cc1 | x | x | x | -25 | x | x
COc1ccc(CCc2ccc3ccccc3n2)cc1 | 3% | x | x | 30 | x | x
